In ChEMBL document CHEMBL1961873, “Compounds: GSK PKIS; Assays: Nanosyn kinase panel” (2012):

Tests used:
[1] = target: CDK3/Cyclin E (Homo sapiens) (UniProt P24864+Q00526); details: at 1 µM;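 note: each figure is a mean percent inhibition of the CDK3/cyclin E complex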
[2] = target: Cyclin-dependent kinase 4 (Homo sapiens) (UniProt P11802); details: at 0.1 µM
[3] = target: Cyclin-dependent kinase 4 (Homo sapiens) (UniProt P11802); details: at 1 µM
[4] = target: Cyclin-dependent kinase 5 (Homo sapiens) (UniProt Q00535); details: at 0.1 µM
Sequence of Cyclin-dependent kinase 5 (Homo sapiens) (Q00535 whole entry, looked up): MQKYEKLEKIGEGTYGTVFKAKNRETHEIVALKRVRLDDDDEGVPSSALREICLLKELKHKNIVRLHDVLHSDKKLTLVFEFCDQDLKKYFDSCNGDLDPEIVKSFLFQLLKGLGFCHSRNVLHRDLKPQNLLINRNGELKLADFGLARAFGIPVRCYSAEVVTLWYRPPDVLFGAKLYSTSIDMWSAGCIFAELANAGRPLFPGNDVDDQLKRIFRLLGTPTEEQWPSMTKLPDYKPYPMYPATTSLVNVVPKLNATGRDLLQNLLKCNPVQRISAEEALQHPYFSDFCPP

[5] = target: Cyclin-dependent kinase 5 (Homo sapiens) (UniProt Q00535); details: at 1 µM
[6] = target: Cyclin-dependent kinase 6 (Homo sapiens) (UniProt Q00534); details: at 0.1 µM
Sequence of Cyclin-dependent kinase 6 (Homo sapiens) (Q00534 whole entry): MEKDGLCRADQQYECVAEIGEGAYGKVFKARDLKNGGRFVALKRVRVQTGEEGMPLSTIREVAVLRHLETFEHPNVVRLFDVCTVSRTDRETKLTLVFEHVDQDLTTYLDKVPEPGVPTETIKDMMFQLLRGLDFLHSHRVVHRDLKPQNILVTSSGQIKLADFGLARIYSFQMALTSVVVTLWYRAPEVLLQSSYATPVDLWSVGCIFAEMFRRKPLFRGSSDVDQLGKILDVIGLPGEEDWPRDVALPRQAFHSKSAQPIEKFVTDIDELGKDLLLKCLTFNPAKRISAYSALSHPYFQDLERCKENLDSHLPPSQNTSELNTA

[7] = target: Cyclin-dependent kinase 6 (Homo sapiens) (UniProt Q00534); details: at 1 µM
[8] = target: Dual specificity protein kinase CLK2 (Homo sapiens) (UniProt P49760); details: at 0.1 µM
Sequence of Dual specificity protein kinase CLK2 (Homo sapiens) (P49760 whole entry, looked up): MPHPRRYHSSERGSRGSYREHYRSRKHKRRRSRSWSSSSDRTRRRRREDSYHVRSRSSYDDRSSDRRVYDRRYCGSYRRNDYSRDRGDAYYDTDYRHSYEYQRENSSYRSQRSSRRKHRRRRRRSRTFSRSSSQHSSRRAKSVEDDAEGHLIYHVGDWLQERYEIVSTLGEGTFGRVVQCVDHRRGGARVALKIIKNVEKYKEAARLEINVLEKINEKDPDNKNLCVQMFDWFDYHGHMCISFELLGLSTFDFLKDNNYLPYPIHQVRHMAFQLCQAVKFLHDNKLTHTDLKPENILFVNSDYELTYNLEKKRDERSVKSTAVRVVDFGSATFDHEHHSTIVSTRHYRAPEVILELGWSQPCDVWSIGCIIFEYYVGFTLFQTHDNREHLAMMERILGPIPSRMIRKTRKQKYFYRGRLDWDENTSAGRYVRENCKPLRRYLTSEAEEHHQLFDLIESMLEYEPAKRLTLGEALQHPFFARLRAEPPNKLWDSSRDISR

[9] = target: Dual specificity protein kinase CLK2 (Homo sapiens) (UniProt P49760); details: at 1 µM
[10] = target: Dual specificity protein kinase CLK3 (Homo sapiens) (UniProt P49761); details: at 0.1 µM
Sequence of Dual specificity protein kinase CLK3 (Homo sapiens) (P49761 whole entry, looked up): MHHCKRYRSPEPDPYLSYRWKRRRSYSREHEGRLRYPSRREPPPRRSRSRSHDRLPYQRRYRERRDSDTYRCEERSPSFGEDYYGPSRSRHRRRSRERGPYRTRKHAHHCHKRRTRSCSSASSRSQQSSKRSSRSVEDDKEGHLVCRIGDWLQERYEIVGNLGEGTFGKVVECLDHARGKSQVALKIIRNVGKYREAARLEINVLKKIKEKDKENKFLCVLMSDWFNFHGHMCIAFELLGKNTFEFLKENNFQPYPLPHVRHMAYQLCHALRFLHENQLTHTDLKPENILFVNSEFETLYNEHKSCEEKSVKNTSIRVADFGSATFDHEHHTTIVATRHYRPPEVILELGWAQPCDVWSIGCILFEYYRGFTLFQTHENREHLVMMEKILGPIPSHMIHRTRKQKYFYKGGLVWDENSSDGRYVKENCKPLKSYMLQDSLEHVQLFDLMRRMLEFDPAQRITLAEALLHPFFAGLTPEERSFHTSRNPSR

Sequence of CDK3/Cyclin E (Homo sapiens) (P24864 whole entry, looked up): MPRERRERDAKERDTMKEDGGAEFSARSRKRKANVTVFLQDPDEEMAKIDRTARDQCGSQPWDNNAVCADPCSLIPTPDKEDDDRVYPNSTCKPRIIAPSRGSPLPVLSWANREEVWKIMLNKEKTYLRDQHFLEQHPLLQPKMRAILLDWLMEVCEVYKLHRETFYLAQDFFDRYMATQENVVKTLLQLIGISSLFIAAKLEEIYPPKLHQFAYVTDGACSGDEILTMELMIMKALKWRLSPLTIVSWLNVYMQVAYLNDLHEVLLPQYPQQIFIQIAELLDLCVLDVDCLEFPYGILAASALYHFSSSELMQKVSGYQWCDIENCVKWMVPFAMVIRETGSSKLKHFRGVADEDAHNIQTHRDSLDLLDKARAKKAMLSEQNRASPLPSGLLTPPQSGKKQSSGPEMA
Sequence of CDK3/Cyclin E (Homo sapiens) (Q00526 whole entry, looked up): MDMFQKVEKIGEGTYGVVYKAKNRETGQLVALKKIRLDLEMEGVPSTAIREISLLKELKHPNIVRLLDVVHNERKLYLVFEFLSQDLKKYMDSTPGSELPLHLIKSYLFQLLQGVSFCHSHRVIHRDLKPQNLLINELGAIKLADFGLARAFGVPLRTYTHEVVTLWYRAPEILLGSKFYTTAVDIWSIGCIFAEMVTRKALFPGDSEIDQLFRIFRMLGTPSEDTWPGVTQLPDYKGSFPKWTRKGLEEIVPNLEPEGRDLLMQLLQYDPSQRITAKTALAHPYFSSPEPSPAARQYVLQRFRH
Sequence of Cyclin-dependent kinase 4 (Homo sapiens) (P11802 whole entry): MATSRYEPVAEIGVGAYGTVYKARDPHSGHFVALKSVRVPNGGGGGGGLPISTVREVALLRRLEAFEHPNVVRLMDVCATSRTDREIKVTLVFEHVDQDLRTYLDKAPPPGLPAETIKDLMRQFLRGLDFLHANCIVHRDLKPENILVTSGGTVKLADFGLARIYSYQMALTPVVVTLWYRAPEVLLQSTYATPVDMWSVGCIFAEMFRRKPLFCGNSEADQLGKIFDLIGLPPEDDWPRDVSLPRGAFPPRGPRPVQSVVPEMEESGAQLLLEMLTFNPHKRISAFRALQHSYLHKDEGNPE

Row | SMILES | inhibition [1] | inhibition [2] | inhibition [3] | inhibition [4] | inhibition [5] | inhibition [6] | inhibition [7] | inhibition [8] | inhibition [9] | inhibition [10]
1 | CCc1nccc2c1nc(-c1nonc1N)n2CC | -0.63% | 1.93% | 2.76% | 1.21% | 2.65% | -8.01% | -0.61% | 1.1% | 2.67% | -0.31%
2 | COc1cc(Nc2ncc3c(C)nc(-c4cccc(Oc5ccccc5)c4)n3n2)cc(OC)c1OC | 3.12% | 0.68% | 1.99% | 0.07% | 1.06% | 2.92% | 3.25% | 0.86% | 3.28% | 0.71%
3 | Nc1nccc(-c2c(-c3ccc(F)cc3)ncn2C2CCC(O)CC2)n1 (stereo not given) | -0.81% | 0.24% | 1.17% | 0.55% | 1.98% | 1.41% | 1.1% | 1.54% | 0.55% | 1.02%
4 | CN(c1ccc(NC(=O)Nc2c(Cl)cccc2Cl)cc1)c1ccnc(Nc2cccc(CS(C)(=O)=O)c2)n1 | -0.7% | -0.86% | -0.25% | 0.43% | 1.99% | 3.57% | -0.75% | 3.63% | 5.49% | -0.2%
5 | C[C@@H](Oc1cc(-n2cnc3ccc(OCC4CCN(C)CC4)cc32)sc1C(N)=O)c1ccccc1Cl | -1.61% | 2.79% | 7.39% | 1.33% | 3.11% | 0.41% | 0.37% | 1.46% | 7.9% | 1.64%
6 | Cc1ccc(NC(=O)c2ccoc2)cc1-c1ccc(C(=O)NCC2CC2)cc1 | -5.1% | 0.87% | 2.89% | 0.24% | 1.07% | -5.62% | 0.19% | 0.43% | -2.64% | 0.53%
7 | COc1cc(Nc2ncc3c(C)nc(-c4cccc(C(F)(F)F)c4)n3n2)cc(OC)c1OC | 7.51% | 1.78% | 3.89% | 1.13% | 9.6% | 3.14% | 7.16% | 3.78% | 21.9% | 1.23%
8 | O=C(NCC1CC1)c1ccc(-c2cccc(C(=O)NC3CC3)c2)cc1 | 2.64% | 2.46% | 2.18% | 0.16% | 0.99% | 5.87% | -0.5% | -0.19% | 1.77% | 0.44%
9 | Fc1ccc(-c2nc3n(c2-c2ccncc2)CCS3)cc1 | -2.73% | -1.97% | -0.8% | -2.49% | -2.61% | -7.51% | -1.4% | 1.78% | 0.05% | -1.51%
10 | CCc1cccc(CC)c1/C=C/c1cncc(C(=O)NC)c1 | 1.62% | 3.61% | 4.03% | 0.43% | 1.68% | 3.11% | 2.84% | -1.55% | 3.8% | 1.35%
11 | NS(=O)(=O)c1ccc(Nc2cc(-c3ccc(O)c(F)c3)n[nH]2)cc1 | 60.1% | 3.31% | 23.6% | 20.1% | 68.7% | 21.6% | 70.9% | 1.17% | 3.95% | -0.37%
12 | COc1ccc(-c2ccc3c(NC(=O)C4CC4)n[nH]c3n2)cc1 | 3.03% | 1.65% | 11.4% | 0.42% | 2.12% | 5.98% | 38% | 0.68% | 1.56% | 0.83%
13 | O=C(Nc1n[nH]c2nc(-c3ccc(O)cc3)c(Br)cc12)C1CC1 | 78.2% | 42% | 73.9% | 14.7% | 55.3% | 38.9% | 74.7% | 1.45% | 5.65% | 2.91%
14 | COc1cccc(-n2cnc3c(N/N=C/c4ccncc4)ncnc32)c1 | 0.9% | -6.94% | -4.27% | -3.69% | -0.49% | -0.76% | -8.82% | 3.04% | 5.72% | -3.93%
15 | Fc1ccc(-c2ncn(CCCN3CCOCC3)c2-c2ccncc2)cc1 | 1.42% | 0.02% | 5.08% | 1.43% | 3.98% | -8.34% | -1.04% | 1.11% | 2.52% | -1.43%
16 | COc1ccc(C2=C(N3CCc4ccccc43)C(=O)NC2=O)cc1 | -1.35% | 3.95% | 4.61% | 1.51% | 3.83% | 4.88% | 7.18% | 0.19% | 7.06% | 2.88%
17 | CN(C)c1ccc2c(c1)/C(=C/Nc1ccc(S(N)(=O)=O)cc1)C(=O)N2 | 38.9% | 11.3% | 43.5% | 16.2% | 57% | 4.7% | 48.2% | 1.72% | 11% | 0.66%

Row | SMILES | inhibition [1] | inhibition [2] | inhibition [3] | inhibition [4] | inhibition [5] | inhibition [6] | inhibition [7] | inhibition [8] | inhibition [9] | inhibition [10]
18 | CS(=O)(=O)CCNCc1ccc(-c2ccc3ncnc(Nc4ccc(OCc5ccccc5)c(Br)c4)c3c2)o1 | -3.92% | -1.53% | -0.83% | -3.53% | -2.4% | -4.44% | -4.65% | 1.39% | -1.17% | -3.26%
19 | NC(=O)c1ccc(Oc2nccc(-c3c(-c4ccc(F)cc4)ncn3C3CCNCC3)n2)cc1 | 1.23% | 3.18% | 3.14% | 1.5% | 1.61% | -4.69% | -0.8% | 1.44% | 6.51% | 2.43%
20 | NC(=O)Cc1ccccc1Oc1nccc(-c2c(-c3ccc(F)cc3)ncn2C2CCNCC2)n1 | -1.4% | 0.31% | 0.75% | 0.66% | 0.67% | -4.52% | 0.67% | 1.69% | 2.11% | 1.44%
21 | CCS(=O)(=O)c1ccc(OC)c(Nc2ncc(-c3ccccc3Cl)o2)c1 | -0.99% | -0.77% | -0.72% | 0.11% | 0.87% | 4.47% | 3.06% | 4.19% | 34.1% | 0.66%
22 | O=C1Nc2ccccc2/C1=C/Nc1ccc(-n2cncn2)cc1 | 16.1% | 9.53% | 25.2% | 3.62% | 21.5% | 18% | 66.2% | 4.14% | 21.6% | 0.91%
23 | C[C@@H](Oc1cc(-n2cnc3ccc(OC4CCN(C)CC4)cc32)sc1C(N)=O)c1ccccc1Cl | 0.13% | -0.83% | -0.3% | -2.91% | -2.26% | -5.27% | -2.7% | 3.05% | 6.53% | -2.76%
24 | NCc1ccc(-n2c(-c3nonc3N)nc3cnccc32)cc1 | 6.36% | 5.03% | 10.2% | 4.76% | 11.9% | -0.37% | 5.55% | 6.2% | 28.7% | 2.13%
25 | COc1ccc2ncn(-c3cc(O[C@H](C)c4ccccc4Cl)c(C(N)=O)s3)c2c1 | -2.98% | -2.27% | -0.19% | -3.87% | -2.17% | -3.71% | -2.1% | 0.43% | 0.2% | -2.29%
26 | C#Cc1cccc(Nc2ncnc3ccc(OCCCCNCCS(C)(=O)=O)cc23)c1 | -3.02% | -1.23% | 0.97% | -2.73% | -2.83% | -4.26% | 0.21% | 1.01% | 1.36% | -1.3%
27 | NS(=O)(=O)c1ccc(N/N=C2\C(=O)Nc3ccc(-c4cnco4)cc32)cc1 | 89.2% | 6.57% | 42% | 50.2% | 71.8% | 9.49% | 50.3% | 5.36% | 35.9% | -3.12%
28 | COc1cc2ncn(-c3cc(OCCc4ccccc4)c(C(N)=O)s3)c2cc1OC | 0.51% | 1.86% | 1.87% | 0.7% | 1.45% | -3.45% | 2.54% | 1.3% | 2.64% | 0.57%
29 | CCc1ccc(Oc2nccc(-c3c(-c4ccc(F)cc4)ncn3C3CCNCC3)n2)cc1 | -3.4% | 1.49% | 2.34% | 0.94% | 2.25% | -3.34% | -4.3% | 1.29% | 3.58% | 0.96%
30 | FC(F)(F)c1cccc(Nc2nccc(-c3cnn4nc(-c5ccccc5)ccc34)n2)c1 | 2.5% | 1.39% | 5.84% | 0.4% | 3.29% | 0.39% | 2.53% | 57.2% | 92.1% | 1.66%
31 | CNC(=O)c1cncc(/C=C/c2c(C)cccc2C)c1 | -0.8% | -2.46% | -1.6% | -2.99% | -1.16% | 3.56% | 0.79% | 0.58% | -1.19% | -2%
32 | Cc1ccc(C(=O)NC(C)C)cc1-c1ccc(C(=O)NCC2CC2)cc1 | -1.55% | -0.49% | 0.6% | 0.55% | 2.73% | -1.81% | -0.75% | -1.1% | -0.78% | -0.64%
33 | C/C(Nc1ccc(S(N)(=O)=O)cc1)=C1/C(=O)Nc2ccccc21 | 50.1% | 3.5% | 32% | 8.67% | 44.7% | 37% | 74.7% | 0.33% | 2.45% | -0.03%
34 | COc1ccc2cc(-c3c(-c4ccncc4)nc(-c4ccc(S(C)(=O)=O)cc4C)n3C)ccc2c1 | -3.73% | 3.77% | 4.56% | 0.42% | -0.58% | 0.01% | 1.21% | 0.85% | -1.59% | 1.66%
